Consider 25 molecules from PubChem BioAssay.

Unmarked numbers belong to inactive results. The source made the active and inactive calls. Rule as the data show it, unless noted: active = inhibition above about 44%; inactive = the rest.

A short description of assay [1]: StAR promoter reporter inhibitors, counter-screen for LRH-1 inverse agonist project, cell-based, luminescence, high throughput (AID 651611; in the data active = inhibition above about 28%). The conditions noted are these: StAR promoter luciferase reporter counterscreen, at 3.6 µM, stronger effect = higher value.
For assay [2], the target named is Nuclear receptor subfamily 5 group A member 2 (Homo sapiens) (UniProt O00482). Nature of the assay: NR5A2 activity suppression in reporter cells – cell-based, luminescence, confirmation (AID 651613; in the data active = inhibition above about 42%;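 also: HEK293T cells co-transfected with LRH-1 and StAR promoter luciferase reporter; 0% = vehicle wells and 100% = parental cells lacking receptor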). To be noted: cell-based LRH-1 luciferase reporter, inverse agonism; at 3.6 µM; stronger effect = higher value. (In general: A reporter such as luciferase makes a cellular process visible.)

For assay [3], the target named is Steroidogenic factor 1 (Homo sapiens) (UniProt Q13285). Description: inverse agonism at SF1 nuclear receptor – cell-based, luminescence, high throughput, counter-screen for LRH-1 inverse agonist project (AID 651614).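 Also: cells cotransfected with StAR promoter reporter and SF1 expression vector; 0% = vehicle on cells with receptor and 100% = vehicle on cells lacking receptor.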 The conditions noted are these: cell-based SF1 luciferase reporter, at 3.6 µM, stronger effect = higher value. A general note: A counterscreen serves to expose hits that act by an unwanted route or on another target.

Assay [4] is described as follows: compounds suppressing VP16-driven luciferase signal – cell-based, luminescence, high throughput, counter-screen for LRH-1 inverse agonist project (AID 651615; in the data active = inhibition above about 33%). The conditions noted are these: Gal4-VP16 luciferase reporter cells, at 3.6 µM, stronger effect = higher value.

Sequence of Nuclear receptor subfamily 5 group A member 2 (Homo sapiens) (O00482 whole entry, looked up): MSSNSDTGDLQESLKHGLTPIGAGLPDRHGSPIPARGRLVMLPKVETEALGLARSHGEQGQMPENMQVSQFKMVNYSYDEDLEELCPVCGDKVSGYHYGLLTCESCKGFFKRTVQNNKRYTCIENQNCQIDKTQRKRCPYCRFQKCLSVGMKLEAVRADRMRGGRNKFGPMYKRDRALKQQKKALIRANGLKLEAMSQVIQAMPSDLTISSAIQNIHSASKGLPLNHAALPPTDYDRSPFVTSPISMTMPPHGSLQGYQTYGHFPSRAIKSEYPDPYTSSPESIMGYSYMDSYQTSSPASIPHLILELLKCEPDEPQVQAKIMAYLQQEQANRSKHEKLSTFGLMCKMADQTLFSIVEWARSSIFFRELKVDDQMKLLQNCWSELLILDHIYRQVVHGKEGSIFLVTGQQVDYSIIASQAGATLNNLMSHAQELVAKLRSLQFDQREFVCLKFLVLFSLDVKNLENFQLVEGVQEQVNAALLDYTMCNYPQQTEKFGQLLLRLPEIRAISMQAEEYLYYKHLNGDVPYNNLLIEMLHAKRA
Sequence of Steroidogenic factor 1 (Homo sapiens) (Q13285 whole entry, looked up): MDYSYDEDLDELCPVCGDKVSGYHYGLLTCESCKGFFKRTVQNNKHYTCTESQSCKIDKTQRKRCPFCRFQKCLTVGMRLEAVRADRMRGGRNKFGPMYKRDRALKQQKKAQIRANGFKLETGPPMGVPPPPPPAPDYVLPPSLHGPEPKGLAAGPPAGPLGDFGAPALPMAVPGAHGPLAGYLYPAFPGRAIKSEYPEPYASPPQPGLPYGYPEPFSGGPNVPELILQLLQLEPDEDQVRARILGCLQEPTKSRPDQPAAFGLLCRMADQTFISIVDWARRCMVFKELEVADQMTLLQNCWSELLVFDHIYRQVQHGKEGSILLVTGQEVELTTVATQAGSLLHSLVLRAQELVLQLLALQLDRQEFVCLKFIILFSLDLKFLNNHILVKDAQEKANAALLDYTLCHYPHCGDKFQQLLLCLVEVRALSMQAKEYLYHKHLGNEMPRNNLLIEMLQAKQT

For the molecule `CN(C)c1ccc(CNc2ncnc3sccc23)cc1`, the inhibition is 2.38% in assay [1], 71% (active) in assay [2], 47.9% (active) in assay [3] and 42.5% (active) in assay [4].

On to `O=[N+]([O-])c1cnccc1Nc1ccc(Cl)cc1`, for which the inhibition in assay [1] was 15.6%; in assay [2], 64.1% (active); in assay [3] it was 60.5% (active); in assay [4], 18.9%.

As for `COc1ccnc(Oc2ccccc2)c1C(=O)N/C=N/OCc1ccccc1F`, the inhibition was 12.8% in assay [1], 56.9% (active) in assay [2], 48.8% (active) in assay [3] and -12.9% in assay [4].

On to `O=C(Nc1cc(C(F)(F)F)ccc1-n1cncn1)c1ccc([N+](=O)[O-])o1`, for which the inhibition in assay [1] is 22.2%; in assay [2], 57.7% (active); in assay [3], 49.1% (active); in assay [4], -15.7%.

In the case of `CC(C)C(=O)Nc1ccc(C(=O)CN2C(=O)NC3(CCOc4ccccc43)C2=O)cc1` (stereo not given), the inhibition was 8.93% in assay [1], 37.1% in assay [2], 36.7% in assay [3] and 7.98% in assay [4].

For the molecule `Cc1cccc(CN2C(=O)CSc3ccc(C(=O)NC4CC4)cc32)c1`, the inhibition is 10.4% in assay [1], 62.2% (active) in assay [2], 51.8% (active) in assay [3] and -6.63% in assay [4].

In the case of `COc1ccccc1-c1nnc2sc(-c3ccc(N(C)C)cc3)nn12`, the inhibition is 50.1% (active) in assay [1], 31% in assay [2], 57.1% (active) in assay [3] and 31.2% (active) in assay [4].

Consider `COc1ccc(S(=O)(=O)N2CCOCC2)cc1N=Nc1sc(N)nc1-c1ccccc1`, for which the inhibition in assay [1] was 36.4% (active); in assay [2], 60.7% (active); in assay [3], 66.3% (active); in assay [4] it was -3.07%.

For the molecule `CNc1nc2sc3c(c2c(=O)n1C)CC(C)(C)SC3`, the inhibition in assay [1] was 2.32%; in assay [2], 34.9%; in assay [3], 45.6% (active); in assay [4], -1.52%.

For `COc1cc(-c2cnc3c(NC=O)cc(-c4cccc(NC(C)=O)c4)cn23)cc(OC)c1OC`, the inhibition is 62.9% (active) in assay [1], 74.9% (active) in assay [2], 71.5% (active) in assay [3] and -23.8% in assay [4].

As to `COC(=O)c1ccc([C@H](NC(=O)c2ccco2)[C@]2(C)C[C@H]2C2CCCCC2)cc1`, the inhibition was 4.8% in assay [1], 30.3% in assay [2], 21.1% in assay [3] and 2.54% in assay [4].

Turning to `Cc1cc2oc(=O)cc(-c3ccccc3)c2c(C)c1-c1ccc(N(C)C)cc1`, the inhibition in assay [1] was 0.45%; in assay [2], 52% (active); in assay [3] it was 51.3% (active); in assay [4] it was 12.6%.

Take `C/C(=N\NC(N)=S)c1ccc(-n2ccnc2)cc1`: the inhibition in assay [1] was 10.1%; in assay [2] it was 60.5% (active); in assay [3] it was 53.4% (active); in assay [4], -13.1%.

Consider `COc1ccc(C2=Nn3c(nnc3-c3ccccc3F)SC2)cc1OC1CCOC1` (stereo not given), for which the inhibition is 56.2% (active) in assay [1], 75% (active) in assay [2], 78.2% (active) in assay [3] and -40.3% in assay [4].

Regarding `CCn1cc(Br)c(C(=O)Nc2ccccc2C(=O)OC)n1`, the inhibition in assay [1] was 7.57%; in assay [2] it was 47.4% (active); in assay [3], 46.6% (active); in assay [4], -5.16%.

As to `CN(C)c1ccc(C(=O)OCC(=O)Nc2ccc(N3CCOCC3)cc2)cc1`, the inhibition in assay [1] was -5.42%; in assay [2], 62% (active); in assay [3], 55.8% (active); in assay [4], -6.21%.

As to `COc1ccc2nc(N3CCN(C(=O)c4ccc([N+](=O)[O-])o4)CC3)sc2c1`, the inhibition in assay [1] is 0.52%; in assay [2], 64.3% (active); in assay [3], 61.8% (active); in assay [4], -44.3%.

Take `COc1ccc(CNC(=O)c2cccc3c(-c4cnn(C)c4)coc23)cc1OC`: the inhibition in assay [1] was 12.8%; in assay [2] it was 46.2% (active); in assay [3] it was 46% (active); in assay [4], 36.4% (active).

On to `Oc1ccc2ccccc2c1C=NCc1ccccc1`, for which the inhibition is 22.8% in assay [1], 15.3% in assay [2], 16.9% in assay [3] and 3.34% in assay [4].

For the molecule `O=C(CCl)Nc1ccc(S(=O)(=O)NC2=NCCCCC2)cc1`, the inhibition is 41.5% (active) in assay [1], 62% (active) in assay [2], 61% (active) in assay [3] and 17.7% in assay [4].

`CC(C)c1cc(NC(=O)CCl)on1`: the inhibition in assay [1] was 35.2% (active); in assay [2], 47.4% (active); in assay [3], 51.9% (active); in assay [4] it was -11.4%.

For `Cc1ccc2[nH]c3c(c2c1)CCN1C(=O)OC(C)(C)C31C` (stereo not given), the inhibition in assay [1] is 10.6%; in assay [2] it was 53.7% (active); in assay [3], 49% (active); in assay [4] it was -1.39%.

As to `COC(=O)c1ccc(NC(=O)CN2CCN(S(=O)(=O)c3cc(Cl)ccc3OC)CC2)cc1`, the inhibition in assay [1] was 9.56%; in assay [2], 60.3% (active); in assay [3], 57.5% (active); in assay [4], 7.76%.

As to `CCn1nnnc1SCC(=O)N(C)C1CCS(=O)(=O)C1` (stereo not given), the inhibition was 12.5% in assay [1], 47.9% (active) in assay [2], 48.1% (active) in assay [3] and -0.7% in assay [4].

Consider `O=C(NCCCNc1ccc([N+](=O)[O-])cc1)C(F)(F)F`, for which the inhibition is 9.72% in assay [1], 54.9% (active) in assay [2], 52.4% (active) in assay [3] and -18.2% in assay [4].

In general, inhibition refers to the relative decrease from the control value, in per cent.
